In PubChem BioAssay (NCI):
Values joined by “and” are separate entries in the source; they are usually repeats but may differ in a detail not shown here. Identical values can stand only once. About 83,000 compounds went through this panel and 20% of them were active in at least one assay; those are over-represented in the sample as a whole.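 Method: cells in 96-well plates; compound added at one concentration; 48 h incubation; percent growth measured; values under 10 scored active.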 Active and inactive are the calls of the source.

What follows are molecules tested on MDA-MB-468 breast (assay: NCI-60 one-dose screen, 48 h (100 = growth as untreated, 0 = no growth, -100 = all killed)). Details: 10 µM unless noted.

| SMILES | growth |
| --- | --- |
| O=c1oc2ccc(I)cc2c(=O)n1-c1ccc(Br)cc1F | -2.16% (active) |
| CS(=O)(=O)Cc1cnc(C2OCCO2)s1 | 97.7% (inactive) |
| O=C(Nc1ccccc1O)c1ccc(NS(=O)(=O)c2cccc3cccnc23)cc1 | 49.8% (inactive) |
| COc1cccc2c1C=C1CCCCC3=Cc4c(OC)cccc4OC13O2 | 19% (inactive) |
| CC1=C(C(=O)/C=C/c2c[nH]c3ccccc23)C(c2ccccc2)NC(=S)N1 (centres undefined) | 102% (inactive) |
| COc1cc(-c2ccc3c(c2)NC(=O)/C3=C\c2ccc[nH]2)ccc1O | 16.6% (inactive) |
| CCCCCCCC/C=C/CCCCCCCC1=NCC[N+]1(CCO)CCO | 23% (inactive) |
| N=c1c2cc(-c3ccccc3)oc2ncn1/N=C/c1ccc(Br)cc1 | 68.3% (inactive) |
| CC/C(=C(\c1ccc(Cl)cc1)c1ccc(OCCN2CCCCC2)cc1)c1ccc(O)cc1 | 22.4% (inactive) |
| CN[C@@H](C)C(=O)N[C@H]1CCS[C@H]2CC(C)(C)[C@@H](C(=O)N[C@H]3c4ccccc4C[C@H]3OCC#CC#CCO[C@@H]3Cc4ccccc4[C@@H]3NC(=O)[C@H]3N4C(=O)[C@@H](NC(=O)[C@H](C)NC)CCS[C@H]4CC3(C)C)N2C1=O | 19.3% (inactive) |
| CCSc1ccc([C@@H]2[C@@H](O)C(=O)N2c2cc(OC)c(OC)c(OC)c2)cc1 | 40.2% (inactive) |
| CCNC(=O)Oc1ccc(/C(=C(/CC)Cc2ccccc2)c2ccc(OCCN3CCOCC3)cc2)cc1 | 46.1% (inactive) |
| C[C@]12C=CC(=O)C=C1CCC1C2[C@@H](O)C[C@@]2(C)C1CC[C@]2(O)C(=O)COC(=O)CCC(=O)O (some centres undefined) | 115% (inactive) |
| CC1(C)CC[C@]23CC[C@]4(C)[C@H](CC[C@@H]5[C@@]6(C)C/C(=C/O)C(=O)C(C)(C)[C@@H]6CC[C@]54C)[C@H]2[C@H]1OC3 | 119% (inactive) |
| O=c1cc(-c2ccccc2)[nH]c(=S)[nH]1 | 115% (inactive) |
| Cc1ccc(Cl)cc1Nc1nc(C(F)(F)F)ccc1C(=O)N/N=C/c1c(Cl)cccc1Cl | -13.1% (active) |
| c1cnc2[nH]cc(-c3csc(-c4cn(CCCN5CCCCC5)c5ccccc45)n3)c2c1 | 70.2% (inactive) |
| NCCOc1ncccc1/C=C1\c2ccccc2-c2ccc(F)cc21 | -24.1% (active) |
| CC(=O)Nc1ccc2c(c1)Cc1c(F)c(F)c(F)c(F)c1-2 | 82.5% (inactive) |
| CC1=C[C@H]2c3c(c(O)c(O)c4oc5ccccc5c(=O)c34)[C@H](c3cc(O)c(O)c4oc5ccccc5c(=O)c34)[C@H]2C(C)(C)C1 | 25.2% (inactive) |

| SMILES | growth |
| --- | --- |
| Cc1nc(Cl)c2c(n1)N(C)c1ccc(Cl)cc1C(C)C2 (centres undefined) | 67.1% (inactive) |
| COC(=O)c1ccc2c(c1)nc(-c1ccc(O)c(OC)c1)n2-c1cc(C(C)(C)C)[nH]n1 | 104% (inactive) |
| OCCN1CCN(CC/C=C2\c3ccccc3Sc3ccc(Cl)cc32)CC1 | -97.1% (active) |
| COc1cccc2c1C(=O)c1c(O)c3c(c(O)c1C2=O)C[C@](O)(C(=O)CO)C[C@H]3O[C@@H]1C[C@@H](NC(=O)CCCN(C)C2(c3ccc(F)cc3)CC3CCC2C3)[C@H](O)[C@@H](C)O1 (some centres undefined) | -82.4% (active) |
| Cc1cc2c(c(C)c1Cl)C(=O)/C(=C/c1cccc([N+](=O)[O-])c1)O2 | 92.2% (inactive) |
| Cc1ccc(Sc2sc(-c3ccccc3)nc2[P+](c2ccccc2)(c2ccccc2)c2ccccc2)cc1 | -61.8% (active) |
| N#C/C(=N\Nc1ccc(F)cc1)C(=O)Nc1cc(-c2ccccc2)nn1-c1ccccc1 | -21% (active) |
| CC(C)[C@H](CO)Nc1nc(Nc2ccc(C(=O)NCCNS(=O)(=O)c3cccc4c(N(C)C)cccc34)c(Cl)c2)c2ncn(C(C)C)c2n1 | -14.1% (active) |
| C=C(C)[C@@H]1CC[C@]2(C)[C@H](CC=C3[C@@H]4[C@@H](C)[C@H](C)CC[C@]4(C(N)=O)CC[C@]32C)[C@@]1(C)CCC#N | 0.182% [100 µM] (active) |
| O=C(c1ccccc1)C(Br)[N+](=O)[O-] (centres undefined) | 114% (inactive) |
| CC1(C(=O)O)NC(C(=O)O)Cc2c1[nH]c1ccccc21 (centres undefined) | 113% (inactive) |
| NNCCc1ccccc1 | 113% (inactive) and 89.6% (inactive) |
| C[C@H]1O[C@@H](O[C@H]2[C@@H](O)C[C@H](O[C@H]3[C@@H](O)C[C@H](O[C@H]4CC[C@]5(C)C6C[C@@H](O)[C@]7(C)[C@@H](C8=CC(=O)OC8)CC[C@]7(O)C6CC[C@@H]5C4)O[C@@H]3C)O[C@@H]2C)C[C@H](O)[C@@H]1O (some centres undefined) | -61.7% (active) |
| CCCCCCCCCC1=NC(C)(C)CN1C(C)(C)CO | 70.3% (inactive) |
| C[C@]12CC[C@@H]3c4ccc(O)cc4CC[C@H]3[C@@H]1CC[C@@H]2NS(=O)(=O)c1cccc(Br)c1 | 53.8% (inactive) |
| CCC1=C[C@]2(C3CC(=O)N(c4ccccc4)C3=O)CC(C(C)(C)C)C[C@@H]2[C@@H]2C(=O)N(c3ccccc3)C(=O)[C@H]12 (some centres undefined) | 90.2% (inactive) |
| CCCCC1=C(P(=O)(O)O)N[C@H](C(=O)O)CS1 | 89.1% (inactive) |
| O=C(c1ccccc1)c1c(/C=C/c2ccccc2)nc2ccccc2c1/C=C/c1ccc(Br)cc1 | 94.3% (inactive) |
| COc1cc(NC(=O)COc2cc(C)nc3ccc(OC)cc23)cc(OC)c1 | 76.3% (inactive) |
